The source made the active and inactive calls. The call rests on the fitted dose curve; in most records, active means well fitted curve in the direction sought with a large enough effect in the repeat runs; inconclusive means weak or mixed curves; inactive means flat fitted curve, though single readings scatter.
Assay: qHTS assay to test for compound auto fluorescence at 590 nm (red) in HepG2 cells (AID 720674)
Settings: HepG2 autofluorescence, red 540/590 nm, 1 h; series mostly up to 91.3 µM
Method in brief: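 Intrinsic compound fluorescence in the red window (Ex/Em 540/590 nm) is measured in attached HepG2 cells exposed for 1 hr, DMSO vehicle as baseline, benchmarked to Rose Bengal sodium.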

| Structure (SMILES) | outcome |
| --- | --- |
| Nc1cccc(N)n1 | inactive |
| CN=C(NC#N)NCCSCc1nc[nH]c1C | inactive |
| NCCNCCNCCN | inactive |
| C=C(C)CC(C)(C)C | inactive |
| CC(C=O)Cc1ccc(C(C)(C)C)cc1 (stereo unspecified) | inactive |
| COc1ccc2cc3[n+](cc2c1OC)CCc1cc2c(cc1-3)OCO2 | inactive |
| Cc1ncc(CO)c(CO)c1O | inactive |
| CN1Cc2c(N)cccc2C(c2ccccc2)C1 (stereo unspecified) | inactive |
| CCCCCCCCCCCC(=O)N(C)CC(=O)O | inactive |
| O=C1CCCCCCCCCCC1 | inactive |
| CC[N+](CC)(CC(=O)Nc1c(C)cccc1C)Cc1ccccc1 | inactive |
| NC1CCCCC1N (stereo unspecified) | inactive |
| OCC(O)CS (stereo unspecified) | inactive |
| C=C1C[C@]23C[C@@]1(O)CC[C@H]2[C@@]12C=C[C@H](O)[C@@](C)(C(=O)O1)[C@H]2[C@@H]3C(=O)O | inactive |
| OCCOCCOCCOCCOCCO | inactive |
| CC(COCC(C)OC(=O)c1ccccc1)OC(=O)c1ccccc1 (stereo unspecified) | inactive |
| CC(CN1c2ccccc2Sc2ccccc21)N(C)C (stereo unspecified) | inactive |
| O=C1O[C@H]([C@H](O)CO)C(O)=C1O | inactive |
| OC1CCCCC1 | inactive |
| CO[Si](CCCNCCN)(OC)OC | inactive |
| OCC(CO)(CO)CO | inactive |
| Cc1cccc(C)c1[N+](=O)[O-] | inactive |
| COC(=O)/C=C\C(=O)OC | inactive |
| CCN(CC)CCNC(=O)c1ccc(N)cc1 | inactive |
| O=C(NCC1CCCCN1)c1cc(OCC(F)(F)F)ccc1OCC(F)(F)F (stereo unspecified) | inactive |
| COc1c(Cl)ccc(Cl)c1C(=O)O | inactive |
